Source: PubChem BioAssay AID1159580 (chemical genetic matrix, 2015)
Values joined by “and” are separate entries in the source; they are usually repeats but may differ in a detail not shown here. Identical values can stand only once. The campaign covered roughly 5,500 compounds. About 2,000 (36%) were called active. Roughly 18% stayed inconclusive and do not appear here. Rule as the data show it: active = normalized growth mostly below about 0.91 (no sharp cut-off); inconclusive = no clear call, values can overlap the other calls; inactive = mostly above about 0.92. Some of the results follow.

Assay: chemical genetic growth profiling, strain panel (AID 1159580);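 also: tested at 20 µM; growth read once vehicle control cultures reached saturation at 30 °C; 1 = growth at the plate median or of vehicle wells; lower values mean less growth of the strain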
Settings: S. cerevisiae deletion strains, growth OD

Measured: normalized growth

NC1=NCCN1CC(=O)O
inactive: locus YAL013W, strain DEP1, hits give low values 0.99 | locus YAL021C, strain ccr4, hits give low values 1.02 | locus YAL026C, strain drs2, hits give low values 1.02 | locus YAL030W, strain snc1, hits give low values 1.03 | locus YBL061C, strain skt5, hits give low values 1.01 | locus YBR009C, strain hhf1, hits give low values 1 | locus YBR021W, strain FUR4, hits give low values 1 | locus YBR023C, strain chs3, hits give low values 1.01 | locus YBR171W, strain sec66, hits give low values 1.01 | locus YBR229C, strain ROT2, hits give low values 0.96 | locus YBR231C, strain swc5, hits give low values 1.01 | locus YBR279W, strain paf1, hits give low values 1.01 | locus YCL011C, strain gbp2, hits give low values 1.04 | locus YCL016C, strain dcc1, hits give low values 1.01 | locus YCL029C, strain bik1, hits give low values 0.997 | locus YCL069W, strain vba3, hits give low values 1.01 | locus YCR088W, strain abp1, hits give low values 1.02 | locus YDL005C, strain med2, hits give low values 1.01 | locus YDL035C, strain GPR1, hits give low values 0.989 | locus YDL040C, strain nat1, hits give low values 1.01 | locus YDL074C, strain BRE1, hits give low values 0.924 | locus YDL101C, strain DUN1, hits give low values 0.961 | locus YDL134C, strain PPH21, hits give low values 1.01 | locus YDL185W, strain tfp1, hits give low values 0.986 | locus YDL192W, strain arf1, hits give low values 0.992 | locus YDR001C, strain nth1, hits give low values 1.01 | locus YDR069C, strain doa4, hits give low values 1.02 | locus YDR101C, strain arx1, hits give low values 0.996 | locus YDR137W, strain rgp1, hits give low values 1.04 | locus YDR150W, strain NUM1, hits give low values 0.986 | locus YDR159W, strain sac3, hits give low values 0.958 | locus YDR162C, strain NBP2, hits give low values 0.99 | locus YDR195W, strain ref2 1.02 | locus YDR297W, strain sur2, hits give low values 1 | locus YDR318W, strain mcm21, hits give low values 0.995 | locus YDR334W, strain swr1, hits give low values 1.01 | locus YDR335W, strain msn5, hits give low values 1.01 | locus YDR388W, hits give low values 0.989 | locus YDR392W, strain spt3, hits give low values 0.86 | locus YDR502C, strain sam2, hits give low values 0.988 | locus YEL003W, strain gim4, hits give low values 0.996 | locus YEL037C, strain rad23, hits give low values 1.02 | locus YEL061C, strain CIN8 (second series), hits give low values 1.03 | locus YEL061C, strain CIN8, hits give low values 0.981 | locus YER015W, strain faa2, hits give low values 1.02 | locus YER016W, strain bim1, hits give low values 1.03 | locus YER110C, hits give low values 0.988 | locus YER111C, strain swi4, hits give low values 1.03 | locus YER155C, strain BEM2 (second series), hits give low values 0.911 | locus YER155C, strain BEM2, hits give low values 1 | locus YER167W, strain BCK2, hits give low values 0.984 | locus YFR010W, strain ubp6, hits give low values 1.01 | locus YGL078C, strain dbp3, hits give low values 0.997 | locus YGL086W, strain mad1, hits give low values 0.98 | locus YGL167C, strain pmr1, hits give low values 1.01 | locus YGL173C, strain kem1, hits give low values 1 | locus YGL227W, strain vid30, hits give low values 1.04 | locus YGL240W, strain doc1, hits give low values 1 | locus YGL248W, strain PDE1, hits give low values 0.971 | locus YGL253W, strain hxk2, hits give low values 1.01 | locus YGR135W, strain pre9, hits give low values 1.01 | locus YGR229C, strain SMI1, hits give low values 1.02 | locus YGR252W, strain gcn5, hits give low values 1.01 | locus YHR013C, strain ard1, hits give low values 0.996 | locus YHR027C, strain rpn1, hits give low values 1.02 | locus YHR030C, strain SLT2, hits give low values 0.998 and 0.992 | locus YHR079C, strain IRE1 (second series), hits give low values 0.997 | locus YHR079C, strain IRE1, hits give low values 0.992 | locus YHR094C, strain hxt1, hits give low values 0.995 | locus YHR129C, strain ARP1, hits give low values 0.999 | locus YHR142W, strain chs7, hits give low values 0.992 | locus YHR200W, strain rpn10, hits give low values 0.99 | locus YIL066C, strain RNR3, hits give low values 0.966 | locus YIL073C, strain SPO22, hits give low values 1.07 | locus YIL125W, strain kgd1, hits give low values 0.984 | locus YIR030C, strain dcg1, hits give low values 0.994 | locus YJL092W, strain hpr5, hits give low values 1.01 | locus YJL095W, strain BCK1 (second series), hits give low values 1.02 | locus YJL095W, strain BCK1, hits give low values 0.969 and 0.972 | locus YJL115W, strain asf1, hits give low values 1.02 | locus YJL129C, strain trk1, hits give low values 1 | locus YJL134W, strain LCB3, hits give low values 0.988 | locus YJL154C, strain vps35, hits give low values 1.02 | locus YJL164C, strain tpk1, hits give low values 0.986 | locus YJL166W, strain qcr8, hits give low values 1 | locus YJL168C, strain set2, hits give low values 0.989 | locus YJL187C, strain SWE1 (second series), hits give low values 0.964 | locus YJL187C, strain SWE1, hits give low values 1
